# Source: PubChem BioAssay AID1347416 (National Center for Advancing Translational Sciences (NCATS), 2020)
# About 1,600 (39%) of roughly 4,100 compounds were called active. Inconclusive results (about 25%) are left out. Calls follow the shape of the dose curve; as a rule, active = well fitted inhibition curve with a large enough effect; inconclusive = small, poorly fitted or top-dose-only effect; inactive = no such curve, though single readings can be large or run the other way. The list shows a part of the results.
# Assay: qHTS Validation assay for Inhibitors of Plasmodium falciparum Dd2 growth in vitro; also: nearly all actives have a fitted effect of over 70% in size
# Conditions: P. falciparum Dd2 in RBCs, SYBR Green growth, 72 h; series mostly up to 28.7 µM; activity change, negative = inhibition: at the top concentration
# Outline: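 P. falciparum Dd2-infected red blood cells (2.5% hematocrit, 0.3% parasitemia) grown 72 h at 37 °C under 5% O2 with compounds in a titration, 29 uM to 0.5 nM final. Growth read as SYBR Green-1 fluorescence after ~16 h lysis; artesunate 300 nM as positive control.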
# % is scaled to controls: 0 for no effect and ±100 for the full control effect; potency is read from the fitted curve at half-maximal effect.
SMILES,"activity change, negative = inhibition",Potency
CCC(=O)Nc1ccc2nnc(-c3ccc(C(=O)Nc4ccc5c(c4)OCCO5)cc3)n2c1,–,7.5 µM (active)
COc1ccccc1C1CC(c2ccccc2)=NN1C(=O)c1ccccc1 (stereo not drawn),–,2.37 µM (active)
COc1cc(NC(=O)CSc2nc3nc(C)c(Cc4ccc(C)cc4)c(C)n3n2)cc(OC)c1,-10.1% (inactive),–
CCc1ccc(CNC(=O)c2cc3cc4ccc(OC)cc4nc3o2)cc1,12.9% (inactive),–
COc1ccc(C(=O)NCCn2ccn3nc(-c4cc(C)ccc4C)cc3c2=O)cc1OC,-17.3% (inactive),–
CC(C)c1nc2c(c(-c3ccc(O)cc3)n1)CCN(Cc1ccc(C(F)(F)F)cc1)CC2,–,5.31 µM (active)
CCn1c(SCC(=O)NCCc2ccccc2)nc2sc3c(c2c1=O)CCN(C)C3,–,5.31 µM (active)
CN1C(=O)CS(=O)(=O)C12CCN(C(=O)c1cc(F)ccc1Cl)CC2,33.6% (inactive),–
CC(=O)Nc1ccc(CN2CCc3nc(C(C)C)nc(-c4ccc(Cl)cc4)c3CC2)cc1,–,2.66 µM (active)
COCCCNc1nc2cc(OC)c(OC)cc2c2nc(-c3ccccc3)nn12,–,0.237 µM (active)
CC(=O)N1CCc2cc(Br)cc(S(=O)(=O)N3CCCCCC3)c21,–,5.31 µM (active)
CN(C)C(=O)c1ccc(OC2CCN(C(=O)c3cccs3)CC2)nc1,-30.1% (inactive),–
Cc1csc2nc(COc3ccc(NC(=O)COc4ccccc4F)cc3)cc(=O)n12,7.07% (inactive),–
COc1ccc(C(=O)N[C@@H]2CCC[C@@H]2C(=O)NCCCN(C)C)cn1,21.5% (inactive),–
Cc1noc(C2CC3(CCN(C(=O)c4cccn4C)CC3)CN2C)n1 (stereo not drawn),4.95% (inactive),–
O=C(N[C@@H]1CN(c2ncccn2)C[C@H]1CO)c1cc2ccccc2[nH]1,13% (inactive),–
O=C1NCCCCCN(C(=O)c2ccsc2)[C@@H]2C[C@@H](C(=O)N3CCc4ccccc4C3)C[C@H]12,-27.2% (inactive),–
NC(=O)c1ccccc1OCC(=O)N1CC(CNC(=O)Nc2ccccc2)C2(C1)CN(c1ccccc1)C2 (stereo not drawn),-14.4% (inactive),–
Cc1noc(-c2cn(C3CCN(C(=O)Cc4ccc(OC(F)(F)F)cc4)CC3)nn2)n1,-9.53% (inactive),–
Cc1noc(C)c1-c1cc2c(cc(-c3ccccc3)n2C)c(-c2ccnn2C)n1,–,8.63 µM (active)
O=C(CC1C(=O)NCCN1Cc1cccc(Oc2ccccc2)c1)NCc1ccco1 (stereo not drawn),45.2% (inactive),–
COc1ccc(C(=O)N2CCC(Cc3nc(-c4ccccc4)n[nH]3)CC2)cc1OC,-19% (inactive),–
C=C(C)CSc1nc2sc3c(c2c(=O)n1C1CCCCC1)CCN(C)C3,–,2.37 µM (active)
COCCc1nn2c(=O)cc(COC(=O)C(c3ccccc3)c3ccccc3)nc2s1,–,2.66 µM (active)
Cc1nc2cc(N3CCCC(C(=O)NCCN4CCCCCC4)C3)cnc2nc1C (stereo not drawn),-6.29% (inactive),–
C=C(C)COc1ccc(-c2[nH]ncc2-c2ccc(OC)c(OC)c2)c(O)c1,–,6.68 µM (active)

SMILES,"activity change, negative = inhibition",Potency
CCCCN(CCCC)CC(O)Cn1cc(/C=C/C(=O)c2ccccc2)c2ccccc21 (stereo not drawn),–,1.68 µM (active)
O=C(NC1=C(Nc2ccc(F)cc2)C(=O)c2ccccc2C1=O)c1ccc(Cl)cc1,–,0.842 µM (active)
COc1cccc(CN2C(=O)OC3(CCN(Cc4ccccc4OC)CC3)C2(C)c2cccnc2)c1 (stereo not drawn),–,4.73 µM (active)
CCc1c(C)c2ccc3c(c2oc1=O)CN(Cc1ccccc1)CO3,–,2.11 µM (active)
CN1CCN(c2ccc3ncc(Nc4ccccc4-c4ccccc4)n3n2)CC1,–,0.863 µM (active)
CC(=O)NCCNC[C@@H]1C=C(C)[C@H](Cc2nnc(-c3ccccc3)o2)C[C@H]1C(C)C,–,17.2 µM (active)
COC[C@@H]1CN(Cc2cn[nH]c2-c2ccccc2)C[C@H]1c1nc(C)no1,-4.59% (inactive),–
Fc1ccc(N2CCCN(CC3[C@H]4CNC[C@@H]34)CC2)cc1 (stereo partly drawn),–,8.41 µM (active)
CCC(C)N(CCNC(=O)c1ccc2c(c1)NC(=O)c1ccccc1S2)C1CCCCC1 (stereo not drawn),–,13.3 µM (active)
S=C(NCc1ccccc1)Nc1ccncc1,12.2% (inactive),–
CCOc1ccc(CN2C(=O)c3ccccc3Sc3ccc(C(=O)N4CCN(C)CC4)cc32)cc1,–,0.299 µM (active)
CCCOc1cccc(C(=O)Nc2ccc(-c3cc4ccccc4oc3=O)c(C)c2)c1,-6.71% (inactive),–
CCc1cccc(NC(=O)C2CCN(C(=O)c3nnn4c3COC(c3ccc(C)cc3)C4)CC2)c1 (stereo not drawn),-9.76% (inactive),–
CC(C)C[C@@H](NC(=O)[C@@H](O)[C@H](N)Cc1ccccc1)C(=O)O,–,2.99 µM (active)
CNC(=O)[C@H]1C[C@H](Oc2cccnc2)CN1S(=O)(=O)Cc1ccccc1F,12.3% (inactive),–
COC(=O)c1c(C(=O)OC)c(-c2ccc(C)cc2)n2c1CS(=O)(=O)C2,-1.51% (inactive),–
CC1CCCCN1S(=O)(=O)c1ccc(C(=O)Nc2ccccc2-c2nc3ccccc3[nH]2)cc1 (stereo not drawn),–,7.5 µM (active)
CCOc1ccccc1NC(=O)Cn1c(-c2ccc(Cl)cc2)noc1=O,–,5.96 µM (active)
COc1ccc(-c2c3c(nc4sc(C(=O)Nc5ccc(F)cc5)c(N)c24)CC(C)(C)CC3=O)cc1,–,0.944 µM (active)
COc1ccc(Cn2c(=O)c3cccnc3n(CC(=O)Nc3ccc(C)c(F)c3)c2=O)cc1,17.6% (inactive),–
CC(C)CCNC(=O)c1ccc2c(c1)CC(=O)N2Cc1ccccc1,1.52% (inactive),–
C=CCO[C@@H]1CCN2C(=O)c3cc(-c4cc(Cl)ccc4OC)ccc3NC(=O)[C@H]12,-16.7% [at 43.1 µM] (inactive),–
COc1ccc(NC(=O)N2CCCC(Cn3cnc4cccnc43)C2)cc1Cl (stereo not drawn),25.8% (inactive),–
CCNc1nc(OC)nc(Oc2ccc(=O)n(-c3ccccc3)n2)n1,–,5.96 µM (active)
O[C@]1(c2ccccc2)CCN(Cc2ccncc2)C[C@H]1N1CCCC1,–,9.44 µM (active)
CCOc1c(OC)cccc1-c1nc2ccc(-c3ccc(OC)c(OC)c3OC)cc2o1,-21.4% (inactive),–

SMILES,"activity change, negative = inhibition",Potency
Cc1ccc(/C=N/NC(=O)c2cc3ccccc3cc2O)o1,–,5.31 µM (active)
COc1ccc(C)cc1N(C(=O)COc1cccc(F)c1)c1nc2ccccc2s1,–,5.96 µM (active)
CCN1c2cc(C(=O)Nc3cc(C)cc(C)c3)ccc2C(=O)N2CCCC21 (stereo not drawn),-17.1% (inactive),–
CC(C)c1ccc(CC(=O)N2CCCc3ncc(C(=O)Nc4cccnc4)cc32)cc1,–,0.863 µM (active)
CCOc1ccccc1CN1C[C@@H]2C(=O)N(CCN3CCc4ccccc4C3)C(=O)[C@@H]2C1,-14.9% (inactive),–
COc1cc2c(cc1OC)[C@H](C)N(C(=O)COc1ccccc1)CC2,-6.38% (inactive),–
O=C1NC(=NC2CCCC2)C2(CCN(Cc3ccc(F)cc3)C2)N1c1cc(F)cc(F)c1 (stereo not drawn),–,10.6 µM (active)
CCOC(=O)c1ccccc1NC1c2ccccc2C(=O)N1C1CCN(C(=O)OCC)CC1 (stereo not drawn),–,13.3 µM (active)
Cc1nn(-c2ccccc2)nc1C(=O)Oc1cc(C(F)(F)F)nn1-c1ccccc1,11.3% (inactive),–
Cc1cc([N+](=O)[O-])ccc1NC(=O)COc1nsnc1N1CCOCC1,–,6.68 µM (active)
COc1ccccc1NC(=O)Cn1cccc1-c1nc(-c2ccc(F)cc2)no1,-5.56% (inactive),–
Oc1c(CN2CCCCC2)cc(COCc2ccccc2)c2cccnc12,–,8.41 µM (active)
CC(=O)N1Cc2ccccc2CC2(CCN(CC3CCOCC3)C2)C1 (stereo not drawn),12.6% (inactive),–
COc1ccc(CN2CCCC3(CNc4ccccc4[S+](=O)([O-])N3)C2)cc1 (stereo not drawn),-16.7% (inactive),–
COCCN1CC2(CCCN(Cc3cc(C(C)(C)C)n[nH]3)C2)CCC1=O (stereo not drawn),0% (inactive),–
Cc1ccc(C(=O)N2CCC3(CC2)N(c2ccccc2)C(=O)CS3(=O)=O)c(C)c1,18.7% (inactive),–
CN1c2cc(C(=O)Nc3ccc(F)cc3)ccc2C(=O)N2CCCCC21 (stereo not drawn),-5.09% (inactive),–
CCOC(=O)C1=C(C)N=c2s/c(=C/c3ccc(OCC(=O)O)cc3)c(=O)n2C1c1cc(OC)c(OC)c(OC)c1 (stereo not drawn),–,1.88 µM (active)
Cc1ccnc2nc(C(=O)Nc3cc(Cl)ccc3N3CCOCC3)nn12,–,4.73 µM (active)
CC(C)CN(Cc1cc(=O)oc2cc3c(cc12)CCCC3)CC(C)C,–,15 µM (active)
Cc1ccc2nc(-c3sc4nc(C)ccc4c3N)[nH]c2c1,-26.6% (inactive),–
COCCCNC(=O)CCN(CCC(C)C)C(=O)c1cc(C)oc1C,-4.72% (inactive),–
CN(C)c1ccc(-c2ccnc(N[C@H]3CO[C@H]4[C@@H]3OC[C@@H]4NC(=O)NCc3ccccc3)n2)cc1,0.409% (inactive),–
CCN(CC)CCCNC(=O)C1CCN(S(=O)(=O)CC)CC1,9.31% (inactive),–
Cc1ccc(C(=O)Nc2cccc(NC(=O)c3ccc(C)c([N+](=O)[O-])c3)n2)cc1[N+](=O)[O-],–,15 µM (active)
CCc1nc2c(c(-c3ccc(O)cc3)n1)CCN(Cc1ccc(OC(F)(F)F)cc1)CC2,–,1.5 µM (active)

SMILES,"activity change, negative = inhibition",Potency
Cc1ccc(Sc2ccc(NC(=O)CCl)cc2)cc1C,–,9.44 µM (active)
COc1ccc(C(=O)N2CCCn3cc(-c4ccccc4F)nc32)cn1,19.7% (inactive),–
CNCC(=O)N1CCC2(CC1)CN(CCOc1ccccc1)C(=O)O2,40.8% (inactive),–
Cc1cc(C)cc(N2CCN(c3cc(C4CC(O)C4)nc(C)n3)CC2=O)c1 (stereo not drawn),6.34% (inactive),–
COCC(C)n1c(C)cc(C(=O)CSc2nnc(Nc3ccccc3F)s2)c1C (stereo not drawn),–,2.99 µM (active)
CSCc1noc(Cc2c(C)nn(-c3ccccc3)c2C)n1,35% (inactive),–
COc1cccc(NC(=O)Nc2cccc(C(=O)O)c2)c1,27.9% (inactive),–
CC(C)c1ccc(NC(=O)CSc2nc(=O)n(Cc3ccccn3)c3c2CCC3)cc1,-16.5% (inactive),–
CC(Oc1ccc(Br)cc1)c1nc2c3ccccc3nc(=S)n2[nH]1 (stereo not drawn),12% (inactive),–
COc1ccc(CCNc2ncnc3c2cnn3-c2ccc(F)cc2)cc1,22.9% (inactive),–
CN1CCC(Nc2ncc3ncnc(Nc4ccc(F)c(Cl)c4)c3n2)CC1,–,10.6 µM (active)
Cc1c(CN2CC(Oc3ccccc3C(=O)NCc3ccccc3)C2)cnn1C,–,4.22 µM (active)
COc1cccc(NC(=O)c2ccc(NCCCN3CCC(C)CC3)c([N+](=O)[O-])c2)c1,–,7.5 µM (active)
CN(C)S(=O)(=O)c1ccc(N2CCCC2)c(C(=O)NC(c2ccccc2)c2ccccc2)c1,-16.7% (inactive),–
Cc1ccc(-c2cc(=O)c3cc(C)ccc3[nH]2)cc1,–,10.6 µM (active)
CCOCc1cc(CN2CCN(c3ccccc3OC)CC2)c(O)c2ncccc12,–,5.96 µM (active)
Cc1ccc(-c2nn(-c3ccccc3)cc2CSC(=N)N)cc1,-29.1% (inactive),–
CCOc1ccc(CNC(=O)CN2N=C(c3ccccc3)CCC2=O)cc1OC,-2.34% (inactive),–
O=C(Nc1ccc(N2CCCCC2)c(Cl)c1)c1ncn[nH]1,–,4.73 µM (active)
CCCN1CCc2c(sc3nc(SC)n(-c4ccccc4)c(=O)c23)C1,–,2.66 µM (active)
CCN1CCN(Cc2ccc(NC(=O)c3cc(NC(=O)C4=NN(c5ccccc5)C(=O)C4)cc(OC)c3)cc2C(F)(F)F)CC1,–,8.41 µM (active)
O=C(NCc1ccc(Cl)cc1)C1CCN(S(=O)(=O)c2cccc3nonc23)CC1,72.7% (inactive),–
O=C(Nc1ccc(Cl)cc1)c1cc2c(-c3ccccc3)nn(-c3ccccc3)c2s1,–,2.37 µM (active)
Cc1ccc(-c2cc3c(=O)n(CCNC(=O)c4cccnc4)ccn3n2)c(C)c1,-19.2% (inactive),–
CCc1cc(C(=O)c2ccccc2)c(N)s1,35.9% (inactive),–
